Not all results are given here.
aSyn UTR act: Activators via SNCA 5'UTR binding, MLPCN | alpha-synuclein 5'UTR reporter, activators screen | activity score, % (tested at 7.5 µM), hits read low | 7.1% of 300,000 active | AID 1814, 2009; in the data active means activity score below about -60%
Numbers without * were called inactive.

SMILES	aSyn UTR act
CCOc1ccc(Nc2oc(-c3ccc(Cl)cc3)nc2C#N)cc1	-139*
Cc1cc(/C=N/n2cnnc2)c(C)n1-c1ccc(OCc2ccc(F)cc2)cc1	-73*
N#C/C(=C/c1ccc(N2CCCCCC2)o1)c1ccc(Cl)cc1	-299*
Cc1nc(OCc2ccccc2)c2sc3nc4c(cc3c2n1)COC(C)(C)C4	-185*
O=C(Nc1cnc2ccccn2c1=O)c1ccc(F)cc1	-92*
COCCN1CN=C(Nc2nc3ccccc3o2)NC1	-83*
CC1(C(=O)OCC(=O)Nc2ccccc2)CC1(Cl)Cl (stereo not given)	-69*
NNC(=O)c1cccc(COc2ccccc2Br)c1	-72*
Cc1ccc(C(=O)n2nc(-c3ccccc3)nc2NCc2ccco2)cc1	-68*
O=C(c1nn2c(C(F)(F)F)cc(-c3cccs3)nc2c1Cl)N1CCCc2ccccc21	78
COCC(C)NC(=O)CCc1nnc(C2(c3ccc(Cl)cc3)CCC2)o1 (stereo not given)	-81*
CCc1ccc(C(=O)/C=C/c2ccc([N+](=O)[O-])o2)cc1	-151*
O=C(Nc1ccc(Cl)c(Cl)c1)c1ccc2c(c1)OCO2	-133*
OCCCCNc1cccc2ccccc12	-64*
CCS(=O)(=O)c1ccc2oc(Nc3ccccc3Br)nc2c1	-108*
CCC(=O)Nc1cccc(NC(=S)NC(=O)c2ccc(Cl)cc2)c1	-151*
O=C(Nc1ccc(F)cc1Cl)c1ccc2c(=O)n3c(nc2c1)CCC3	-109*
Cc1ccccc1Nc1nnc(SCC2CCCCO2)s1 (stereo not given)	-85*
CCC(CO)Nc1ncnc2c1cnn2-c1ccc(OC)cc1 (stereo not given)	-75*
CC1CCCCC1NC(=O)c1cc2c(=O)n3ccccc3nc2n1C (stereo not given)	-66*
COC(=O)c1ccc(CSc2nc3ccccc3s2)o1	-83*
CCCCN(CCCC)S(=O)(=O)c1ccc(C(=O)Nc2nnc(COC)o2)cc1	62
Cc1ccc(C)c(-c2nc3cc(N)ccc3o2)c1	63
Cn1ncc(Cl)c1C(=O)Nc1nc2ccc(Cl)cc2s1	-198*
Cc1ccc2nc(SC(C)C(=O)N3CCCC3)[nH]c2c1 (stereo not given)	-75*
SMILES	aSyn UTR act
O=C(CN1C(=O)c2ccccc2S1(=O)=O)c1ccc2c(c1)OCCO2	111
O=C(COc1ccccc1)Nc1ccc2c(c1)nc1n2CCSC1	-125*
CCOC(=O)C1(Cc2ccccc2Cl)CCN(C(=O)c2cnccn2)CC1	-125*
Cc1ccc(C(=O)CSc2nccn2-c2ccccc2)cc1	-95*
Cc1cc2ccccn2c1C(=S)NC(=O)c1ccccc1	-82*
CCN1CCCC(OC(=O)c2cc(-c3ccc(C)cc3)nc3ccccc23)C1 (stereo not given)	-94*
COc1cc(/C=C/C(=O)c2ccc(C)cc2)ccc1OCC#N	-100*
Oc1ccc(Br)cc1C=Nc1cccn2cc(-c3ccccc3)nc12	-80*
O=C(NC1=NCCS1)c1sc2cc(Cl)cc(Cl)c2c1Cl	-64*
Clc1cc(Cl)c2nc(N3CCCC3)sc2c1	-103*
O=C(O)c1cccc(OCc2ccccc2Cl)c1	-188*
NC(=O)C1(N2CCCCC2)CCN(C2CC(=O)NC2=O)CC1 (stereo not given)	-86*
O=C(Nc1ccc(SC(F)F)cc1)c1ccc2nccnc2c1	-218*
COc1cccc(NC(=O)c2cnn(-c3ccccc3)c2C)c1	-91*
Cc1cc(C(=O)Nc2nnc(C3CCCCC3)s2)no1	-63*
COc1ccc(OCc2cc(C(=O)N3C[C@@H](C)O[C@@H](C)C3)no2)c(Cl)c1	-67*
Cc1nc(NC(=O)c2cccnc2)ccc1Br	-83*
Cc1c(C(=O)N/N=C/C(C)C)[nH]c2c([N+](=O)[O-])cccc12	68
CCOC(=O)c1sc2nc(NC(=O)C3CC3)sc2c1C	-201*
Cc1nc(NC(=O)c2ccc(Br)s2)sc1C(=O)N(C)C	-122*
O=C(O)COn1c(-c2ccccc2)nc2ccc([N+](=O)[O-])cc21	-165*
COc1ccc2nc(NC(=O)c3ccc(NS(=O)(=O)c4cccs4)cc3)sc2c1	-67*
COc1ccc(NC(=O)c2cc(C3CC3)on2)c(OC)c1	-200*
Cc1cnc(NC(=O)c2ccncc2)s1	-65*
CN(C)c1ccc(NC2=C(Cl)C(=O)c3ccccc3C2=O)cc1	-116*
SMILES	aSyn UTR act
S=C(NCCc1ccccc1)N1CCc2ccccc2C1	-101*
COc1ccc2cc(S(=O)(=O)c3ccccc3)c(=O)oc2c1	-75*
Cc1ccc(-c2onc3ccc(C4OCCO4)cc23)cc1	-100*
CC(=O)c1ccc2c3c(cccc13)C(=O)N(CCc1ccccc1)C2=O	-138*
Cc1ccccc1-c1nc(-c2ccc(NC(=O)c3ccc(Br)o3)cc2)no1	-199*
O=S(=O)(Nc1ccc(-c2nc3cccnc3s2)cc1)c1ccc(Cl)s1	-121*
c1ccc(-n2cnnc2SCc2nc3ccccc3s2)cc1	-146*
C=CCn1c2ccccc2c(=O)c2cc(C#Cc3ccsc3)ccc21	-211*
CCc1cc(C(=O)COc2ccc(F)cc2)c(O)cc1O	-104*
COc1ccc(NCc2nc3ccccc3n2CCOc2ccccc2)cc1	-207*
O=C(Nc1ccccc1)c1ccc2ccccc2n1	-178*
CC(=O)c1sc(NC(=O)C2COc3ccccc3O2)nc1C (stereo not given)	62
COCc1cc(=O)oc2cc(NC(=O)c3ccc(C(C)(C)C)cc3)ccc12	-110*
COc1ccc(CCNC(=O)c2ccccc2)cc1	-64*
COc1cccc2c1OCC(C(=O)Nc1nccs1)=C2	-122*
CCn1cc(Br)c(C(=O)Nc2ccc(Cl)c(Cl)c2)n1	-151*
CCN(CC)Cc1c(C(=O)N/N=C/c2ccc(OCc3ccccc3C)cc2)nnn1-c1nonc1N	-87*
CCOC(=O)N1CCC(Nc2nc3ccccc3nc2NS(=O)(=O)c2ccc(Cl)cc2)CC1	-88*
COc1cccc(OCc2cc(/C=N/Nc3ccc(C(=O)O)cc3)ccc2OC)c1	-92*
c1coc(CNc2nc3ccccc3s2)c1	-137*
O=C(Nc1nnc(Cc2ccccc2)s1)Nc1ccccc1F	-103*
COc1cccc(NC(=O)C(=O)NCCCN2CCCC2=O)c1	-65*
COc1nc(Nc2ccc(C(C)C)cc2)nc(OC)n1	-111*
Cc1c(C(=O)Nc2ccc(Cl)cn2)oc2ccccc12	-91*
O=C(NCCCc1ccccc1)c1ccccc1	-167*
SMILES	aSyn UTR act
Cc1ccc(OCc2cc(C(=O)N3CCN(C4CCCCC4)CC3)no2)cc1C	-62*
Cc1cc(NCCCN)nc(-c2ccccc2O)n1	-69*
Nn1c(SCc2ccc(F)cc2)nnc1-c1ccccn1	-68*
Cc1nc2cc(-c3ccccc3)nn2c(C)c1CCC(=O)N1CCN(c2ccccc2)CC1	57
Cn1c(=O)oc2cc(S(=O)(=O)CCC(=O)Nc3ccccc3)ccc21	-64*
COc1cccc(-c2noc(-c3ccc(Cl)nc3)n2)c1	-182*
CCN(CC)S(=O)(=O)c1ccc(Nc2nc3ccccc3n3nnnc23)cc1	-87*
Cc1ccc(NC(=O)C(=O)NCC2CCCO2)cc1C (stereo not given)	-96*
N/C(=N\OC(=O)Cc1cccs1)c1ccc(Br)cc1	-106*
O=C(Nc1ccccn1)c1ccc(-c2ccccc2)cc1	63

Source: PubChem BioAssay
